Laboratory results reported in PubChem BioAssay (NCATS).
Inconclusive results are not listed. A number with no mark means an inactive call. Calls of active or inactive are those of the source. Calls follow the shape of the full dose curve.

Target: Nucleoprotein (Lymphocytic choriomeningitis virus (strain Armstrong)) (UniProt P09992)
Assay: qHTS for Inhibitors of the Functional Ribonucleoprotein Complex (vRNP) of Lymphocytic Choriomeningitis Arenaviruses (LCMV): LCMV Primary Screen - GLuc reporter signal (AID 1347086); also: nearly all actives have a fitted effect of over 70% in size
Conditions: LCMV minigenome vRNP cell assay, Gaussia luciferase reporter; series mostly up to 57.5 µM; activity change, negative = inhibition: at the top concentration
% is scaled to controls: 0 for no effect and ±100 for the full control effect; potency is read from the fitted curve at half-maximal effect.

Nucleoprotein (Lymphocytic choriomeningitis virus (strain Armstrong)), sequence (P09992 whole entry, looked up): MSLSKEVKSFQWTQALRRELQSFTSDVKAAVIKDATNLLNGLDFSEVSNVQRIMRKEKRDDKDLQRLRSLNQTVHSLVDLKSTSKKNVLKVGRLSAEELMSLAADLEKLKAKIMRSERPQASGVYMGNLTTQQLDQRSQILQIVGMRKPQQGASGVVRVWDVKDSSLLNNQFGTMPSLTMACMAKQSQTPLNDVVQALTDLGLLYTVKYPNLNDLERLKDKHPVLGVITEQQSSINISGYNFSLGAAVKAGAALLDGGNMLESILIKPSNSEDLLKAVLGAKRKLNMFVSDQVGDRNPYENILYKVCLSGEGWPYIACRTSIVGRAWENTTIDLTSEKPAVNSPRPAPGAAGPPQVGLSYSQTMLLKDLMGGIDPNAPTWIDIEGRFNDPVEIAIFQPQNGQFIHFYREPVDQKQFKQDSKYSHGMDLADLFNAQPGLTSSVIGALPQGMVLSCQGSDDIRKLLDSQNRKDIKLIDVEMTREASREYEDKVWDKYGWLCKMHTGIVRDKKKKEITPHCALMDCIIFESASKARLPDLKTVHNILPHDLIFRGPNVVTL

Compound	activity change, negative = inhibition	Potency
Cc1cc(O)c2c(c1O)C(=O)C(O)=C(O)C2=O	-15.3%	–
CC12CCC(=O)C=C1CCC1C2CCC2(C)C(C(=O)CO)CC(O)C12 (stereo unspecified)	6.63%	–
CCN1CCC(n2cc(CNc3cc(Cl)c4ncc(C#N)c(Nc5ccc(F)c(Cl)c5)c4c3)nn2)CC1	6.38%	–
CCC(C)c1nccnc1OC (stereo unspecified)	7.72% [at 115 µM]	–
C[C@@H]1CC2OC(=O)[C@@]3(C)C(=O)CC[C@@](C)(C23)[C@@]1(O)CCc1ccoc1 (stereo partly specified)	0.834%	–
COC(=O)[C@@H]1CC2=CC(=O)CC[C@]2(C)[C@@]23O[C@@H]2C[C@@]2(C)[C@H](CC[C@@]24CCC(=O)O4)[C@@H]13	42.3%	–
CNC(=O)c1nn(C)c2c1C(C)(C)Cc1cnc(Nc3ccc(N4CCN(C)CC4)cc3)nc1-2	–	3.06 µM (active)
C=C1C[C@H](O)[C@@H]2[C@H](OC(=O)[C@H]2C)[C@H]2[C@H](C)[C@@H](O)C[C@@H]12	0.515%	–
CC1(C)CCC[C@]2(C)[C@H]3CCO[C@]3(C)CC[C@@H]12	26.3% [at 115 µM]	–
O=c1c(O)c(-c2ccc(O[C@@H]3O[C@H](CO)[C@@H](O)[C@H](O)[C@H]3O)c(O)c2)oc2cc(O)cc(O)c12	30.8%	–
CC1=CCC2C(C1)C2(C)C (stereo unspecified)	-1.74% [at 115 µM]	–
O=C(O)c1ccco1	9.45% [at 115 µM]	–
CCCCCCCCCCCCCCCCCCCCCCCCCCCCCC	-0.954%	–
CCCCc1nc2ccccc2[nH]1	10.2%	–
CC/C=C\CCCCCO	-11.3%	–
Cc1nc2n(c(=O)c1CCN1CCC(c3noc4cc(F)ccc34)CC1)CCCC2O (stereo unspecified)	20.1%	–
